Assay results reported in PubChem BioAssay (NCATS).
Results filed as inconclusive are left out. Where a call stands in place of a potency, no number is given. A number with no mark means an inactive call. Active and inactive are the calls of the source. Calls come from the whole dose curve; as a rule, active = well fitted inhibition curve with a large enough effect; inconclusive = small, poorly fitted or top-dose-only effect; inactive = flat fitted curve, though single readings scatter.

Assays:
JCK = assay: qHTS profiling for inhibitors of Plasmodium falciparum proliferation (AID 504749); note: potency is the fitted concentration of half-maximal effect; details: P. falciparum in erythrocytes, SYBR Green DNA, 72 h; series mostly up to 28.7 µM
Method in brief: (§1)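 Fluorescence of SYBR Green-bound parasite DNA, read at 485/535 nm, served as the growth measure. Infected erythrocytes were cultured with compound 72 h; artemisinin (0.29 uM) and DMSO wells defined the normalization range.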

N140 = assay: as above; details: P. falciparum in erythrocytes, SYBR Green DNA, 72 h; series mostly up to 28.7 µM
Method in brief: as §1

P93_24 = assay: as above; details: P. falciparum in erythrocytes, SYBR Green DNA, 72 h; series mostly up to 28.7 µM
Method in brief: as §1

P94_40 = assay: as above; details: P. falciparum in erythrocytes, SYBR Green DNA, 72 h; series mostly up to 28.7 µM
Method in brief: as §1

PAD = assay: as above; details: P. falciparum in erythrocytes, SYBR Green DNA, 72 h; series mostly up to 28.7 µM
Method in brief: as §1

PC15 = assay: as above; details: P. falciparum in erythrocytes, SYBR Green DNA, 72 h; series mostly up to 28.7 µM
Method in brief: as §1

PC26 = assay: as above; details: P. falciparum in erythrocytes, SYBR Green DNA, 72 h; series mostly up to 28.7 µM
Method in brief: as §1

PC49 = assay: as above; details: P. falciparum in erythrocytes, SYBR Green DNA, 72 h; series mostly up to 28.7 µM
Method in brief: as §1

SC27B = assay: as above; details: P. falciparum in erythrocytes, SYBR Green DNA, 72 h; series mostly up to 28.7 µM
Method in brief: as §1

TAB109 = assay: as above; details: P. falciparum in erythrocytes, SYBR Green DNA, 72 h; series mostly up to 28.7 µM
Method in brief: as §1

TAB113 = assay: as above; details: P. falciparum in erythrocytes, SYBR Green DNA, 72 h; series mostly up to 28.7 µM
Method in brief: as §1

TAB165 = assay: as above; details: P. falciparum in erythrocytes, SYBR Green DNA, 72 h; series mostly up to 28.7 µM
Method in brief: as §1

HaCat [1] = assay: Cytotoxic Profiling of Annotated Libraries Using Quantitative High-Throughput Screening (AID 1296008); details: Five cell lines viability, CellTiter-Glo ATP luminescence, 48-72 h; max response: stronger effect = lower value; note: potency is the fitted concentration of half-maximal effect
Method in brief: (§2)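 Compounds were pin-transferred onto cells and incubated 48 or 72 hr at 37 degree Celsius, 95% humidity. CellTiter-Glo was added, plates sat 10 min at room temperature, then ATP-coupled luminescence was imaged as the viability read-out.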

KB-3-1 = assay: as above; details: Five cell lines viability, CellTiter-Glo ATP luminescence, 48-72 h; max response: stronger effect = lower value
Method in brief: as §2

HACAT [2] = assay: qHTS assay to identify novel small-molecules to repurpose for Merkel cell carcinoma treatment (AID 1296009); details: MCC and control cell lines, CellTiter-Glo viability, 72 h; at 44.8 µM (top of the series) unless noted
Method in brief: (§3)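 Luminescence from CellTiter-Glo, read 10 min after addition at room temperature, reported viability following a 72 hr, 37 degree celsius treatment with NPC or MIPE compounds in titration; values normalized to plate controls.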

NIH3T3 = assay: Cytotoxic Profiling of Annotated Libraries Using Quantitative High-Throughput Screening (AID 1296008); details: Five cell lines viability, CellTiter-Glo ATP luminescence, 48-72 h; max response: stronger effect = lower value; note: potency is the fitted concentration of half-maximal effect
Method in brief: as §2

W2 = assay: qHTS profiling for inhibitors of Plasmodium falciparum proliferation (AID 504749); note: potency is the fitted concentration of half-maximal effect; details: P. falciparum in erythrocytes, SYBR Green DNA, 72 h; series mostly up to 28.7 µM
Method in brief: as §1

HEK293 = assay: Cytotoxic Profiling of Annotated Libraries Using Quantitative High-Throughput Screening (AID 1296008); details: Five cell lines viability, CellTiter-Glo ATP luminescence, 48-72 h; max response: stronger effect = lower value; note: potency is the fitted concentration of half-maximal effect
Method in brief: as §2

CRL-7250 = normal cell line; assay: as above; details: Five cell lines viability, CellTiter-Glo ATP luminescence, 48-72 h; max response: stronger effect = lower value
Method in brief: as §2

HEK293T = assay: qHTS assay to identify novel small-molecules to repurpose for Merkel cell carcinoma treatment (AID 1296009); details: MCC and control cell lines, CellTiter-Glo viability, 72 h; at 44.8 µM (top of the series) unless noted
Method in brief: as §3
Note: nearly all actives have a fitted effect of over 60% in size.

Cc1c(C)n(Cc2ccccc2)c2ccc(C(=O)OCCN(C)C)cc12
Potency (JCK): inactive
Potency (N140): inactive
Potency (P93_24): inactive
Potency (P94_40): inactive
Potency (PAD): inactive
Potency (PC15): inactive
Potency (PC26): inactive
Potency (PC49): inactive
Potency (SC27B): inactive
Potency (TAB109): inactive
Potency (TAB113): inactive
Potency (TAB165): inactive
outcome (HaCat [1]): inactive
max response (KB-3-1): 1.73%
outcome (HACAT [2]): inactive

C[C@@H]1C[C@H]2[C@@H]3C[C@H](F)C4=CC(=O)C(Cl)=C[C@]4(C)[C@@]3(F)[C@@H](O)C[C@]2(C)[C@@]1(O)C(=O)CO
max response (HaCat [1]): 2.77%
max response (KB-3-1): 11.7%
max response (NIH3T3): -7.22%

CCN(CC)CCOc1ccc(C(O)(Cc2ccc(Cl)cc2)c2ccc(C)cc2)cc1 (stereo not drawn)
Potency (P93_24): 8.91 µM (active)
Potency (TAB165): 10 µM (active)
Potency (W2): 6.01 µM (active)
Potency (HEK293): 9.44 µM (active)
Potency (KB-3-1): 16.4 µM (active)

O=C(N/N=C/c1ccccc1O)c1ccncc1
Potency (JCK): inactive
Potency (P93_24): 10 µM (active)
Potency (P94_40): 10 µM (active)
Potency (PC15): inactive
Potency (PC49): inactive
Potency (TAB109): 12.6 µM (active)
Potency (TAB165): 5.62 µM (active)
Potency (W2): 6.01 µM (active)
max response (HaCat [1]): -6.14%
max response (KB-3-1): 8.17%
Potency (NIH3T3): 16.8 µM (active)

C[C@@H](CN(C)C)CN1c2ccccc2Sc2ccccc21
Potency (JCK): inactive
Potency (P93_24): inactive
Potency (PAD): inactive
Potency (PC15): inactive
Potency (PC49): inactive
Potency (SC27B): inactive
Potency (TAB109): inactive
Potency (TAB113): inactive
Potency (TAB165): inactive
max response (HaCat [1]): -0.198%
max response (NIH3T3): -1.51%

COc1cc(-c2ccc(=O)[nH]n2)ccc1OC(F)F
Potency (N140): 0.224 µM (active)
Potency (P93_24): 0.0112 µM (active)
Potency (P94_40): 0.112 µM (active)
Potency (PAD): inactive
Potency (PC15): inactive
Potency (SC27B): inactive
Potency (TAB109): 0.0447 µM (active)
Potency (TAB113): 0.0355 µM (active)
Potency (TAB165): 0.282 µM (active)
Potency (CRL-7250): 1.19 µM (active)
max response (NIH3T3): -9.32%

Cc1cc(N)c2cc(NC(=O)Nc3ccc4nc(C)cc(N)c4c3)ccc2n1
Potency (JCK): 11.2 µM (active)
Potency (N140): 11.2 µM (active)
Potency (P94_40): 12.6 µM (active)
Potency (PAD): 12.6 µM (active)
Potency (SC27B): 12.6 µM (active)
Potency (TAB109): 12.6 µM (active)
Potency (TAB113): 10 µM (active)
Potency (TAB165): 5.62 µM (active)
Potency (W2): 0.849 µM (active)
max response (HaCat [1]): -0.42%
max response (NIH3T3): -1.27%

C#C[C@]1(O)CC[C@H]2[C@@H]3CCc4cc(OC5CCCC5)ccc4[C@H]3CC[C@@]21C
Potency (JCK): inactive
Potency (N140): inactive
Potency (P93_24): inactive
Potency (PAD): inactive
Potency (PC15): inactive
Potency (PC26): inactive
Potency (PC49): inactive
Potency (TAB109): inactive
Potency (TAB165): inactive
max response (CRL-7250): 0.636%
max response (KB-3-1): -14.7%

C[C@@H]1C(=O)NC2=Nc3cccc(Cl)c3CN21
Potency (JCK): inactive
Potency (N140): inactive
Potency (P93_24): inactive
Potency (P94_40): inactive
Potency (PAD): inactive
Potency (PC15): inactive
Potency (PC26): inactive
Potency (PC49): inactive
Potency (SC27B): inactive
Potency (TAB109): inactive
Potency (TAB165): inactive
Potency (W2): inactive
max response (KB-3-1): -2.45%

Nc1nc2ncc(CNc3ccc(C(=O)N[C@@H](CCC(=O)O)C(=O)O)cc3)nc2c(=O)[nH]1
outcome (HEK293T): inactive

CCOC(=O)/C=C(C)/C=C/C=C(C)/C=C/c1c(C)cc(OC)c(C)c1C
Potency (JCK): inactive
Potency (P94_40): 8.91 µM (active)
Potency (PC15): inactive
Potency (PC49): inactive
Potency (TAB113): 3.55 µM (active)
outcome (HACAT [2]): inactive

NC(CO)(CO)CO
Potency (JCK): inactive
Potency (N140): inactive
Potency (P93_24): inactive
Potency (P94_40): inactive
Potency (PAD): inactive
Potency (PC15): inactive
Potency (PC26): inactive
Potency (PC49): inactive
Potency (SC27B): inactive
Potency (TAB109): inactive
Potency (TAB113): inactive
Potency (TAB165): inactive
Potency (W2): inactive
max response (KB-3-1): 3.6%
max response (NIH3T3): -20%

CN(C)/N=N/c1nc[nH]c1C(N)=O
Potency (JCK): inactive
Potency (N140): inactive
Potency (P93_24): inactive
Potency (P94_40): inactive
Potency (PAD): inactive
Potency (PC15): inactive
Potency (PC26): inactive
Potency (PC49): inactive
Potency (SC27B): inactive
Potency (TAB109): inactive
Potency (TAB113): inactive
Potency (TAB165): inactive
Potency (W2): inactive
max response (KB-3-1): -8.2%

Nc1ccc(C(=O)Nc2ccccc2N)cc1
Potency (JCK): inactive
Potency (N140): inactive
Potency (P93_24): inactive
Potency (P94_40): inactive
Potency (PAD): inactive
Potency (PC15): inactive
Potency (PC26): inactive
Potency (PC49): inactive
Potency (SC27B): inactive
Potency (TAB109): inactive
Potency (TAB113): inactive
Potency (TAB165): inactive
max response (KB-3-1): -27.7%

C[N+]1(CCCCC[N+]2(C)CCCC2)CCCC1
Potency (JCK): inactive
Potency (N140): inactive
Potency (P93_24): inactive
Potency (P94_40): inactive
Potency (PAD): inactive
Potency (PC15): inactive
Potency (PC26): inactive
Potency (PC49): inactive
Potency (SC27B): inactive
Potency (TAB109): inactive
Potency (TAB113): inactive
Potency (TAB165): inactive
Potency (W2): inactive
max response (KB-3-1): 15%

CNCCC=C1c2ccccc2CCc2ccccc21
Potency (N140): 7.08 µM (active)
Potency (W2): 1.51 µM (active)
max response (KB-3-1): -9.12%

CC(=O)CC(c1ccc([N+](=O)[O-])cc1)c1c(O)c2ccccc2oc1=O (stereo not drawn)
outcome (HACAT [2]): inactive

NCCC(O)(P(=O)(O)O)P(=O)(O)O
Potency (JCK): inactive
Potency (N140): inactive
Potency (P93_24): inactive
Potency (P94_40): inactive
Potency (PAD): inactive
Potency (PC15): inactive
Potency (PC26): inactive
Potency (PC49): inactive
Potency (SC27B): inactive
Potency (TAB109): inactive
Potency (TAB113): inactive
Potency (TAB165): inactive
Potency (W2): inactive
outcome (HACAT [2]): inactive

CCC(NC(C)C)C(O)c1ccc(O)c(O)c1 (stereo not drawn)
max response (KB-3-1): -9.53%

CC/C(=C(/CC)c1ccc(O)cc1)c1ccc(O)cc1
Potency (JCK): inactive
Potency (N140): inactive
Potency (P93_24): inactive
Potency (PAD): inactive
Potency (PC26): inactive
Potency (PC49): inactive
Potency (TAB109): inactive
max response (KB-3-1): -22.7%
max response (NIH3T3): -25.4%

N[C@H](CO)C(=O)O
Potency (JCK): inactive
Potency (N140): inactive
Potency (P93_24): inactive
Potency (P94_40): inactive
Potency (PAD): inactive
Potency (PC15): inactive
Potency (PC26): inactive
Potency (PC49): inactive
Potency (SC27B): inactive
Potency (TAB109): inactive
Potency (TAB113): inactive
Potency (TAB165): inactive
Potency (W2): inactive
max response (KB-3-1): -2.03%

COC(=O)[C@H]1[C@H]2C[C@H]3c4[nH]c5ccccc5c4CCN3C[C@H]2CC[C@@H]1O
Potency (PC26): inactive
Potency (W2): inactive
max response (KB-3-1): -10.9%

CC(C)(C)CC(C)(C)c1ccc(O)c(Cc2ccc(Cl)cc2Cl)c1
Potency (JCK): 3.16 µM (active)
Potency (N140): 0.794 µM (active)
Potency (P93_24): 1.26 µM (active)
Potency (P94_40): 1 µM (active)
Potency (PAD): 1 µM (active)
Potency (PC15): 2.24 µM (active)
Potency (PC26): 1.51 µM (active)
Potency (PC49): 1.78 µM (active)
Potency (SC27B): 1.26 µM (active)
Potency (TAB109): 2 µM (active)
Potency (TAB113): 1.12 µM (active)
Potency (TAB165): 0.794 µM (active)
Potency (W2): 0.426 µM (active)
max response (KB-3-1): -6.63%
